Hits are enriched below; roughly 2.4% of the tested compounds scored in any of these assays.
TLR9-MyD88 block: inhibitors of human TLR9-MyD88 binding. inhibition, % at 4.98 µM. hit rate 0.21% among 340,000. CHO BLA complementation TLR9-MyD88, CCF4 FRET ratio;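 active = inhibition above the mean over all tested compounds plus 3 SD, cut at about 21% in these data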;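 note: 0% = DMSO only wells and 100% = clavulanate BLA inhibitor control wells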
ANO1 activ: activates or potentiates the mouse TMEM16A chloride channel. AID 623877. hit rate 0.3% among 340,000. B-score at 10 µM. HEK293 TMEM16A/YFP-H148Q/I152L, iodide quench fluorescence; hits give low values. Q8BHY3;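 active = fluorescence-ratio B-score plate-corrected deviation score at least 3 library SD below zero, with starting fluorescence score within 5 deviations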;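 note: channel opened by trigger with iodide after compound preincubation; score built on the fluorescence ratio of max minus min over baseline; more negative score means more quench and so TMEM16A activation or potentiation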
Target sequence (Q8BHY3 whole entry, looked up): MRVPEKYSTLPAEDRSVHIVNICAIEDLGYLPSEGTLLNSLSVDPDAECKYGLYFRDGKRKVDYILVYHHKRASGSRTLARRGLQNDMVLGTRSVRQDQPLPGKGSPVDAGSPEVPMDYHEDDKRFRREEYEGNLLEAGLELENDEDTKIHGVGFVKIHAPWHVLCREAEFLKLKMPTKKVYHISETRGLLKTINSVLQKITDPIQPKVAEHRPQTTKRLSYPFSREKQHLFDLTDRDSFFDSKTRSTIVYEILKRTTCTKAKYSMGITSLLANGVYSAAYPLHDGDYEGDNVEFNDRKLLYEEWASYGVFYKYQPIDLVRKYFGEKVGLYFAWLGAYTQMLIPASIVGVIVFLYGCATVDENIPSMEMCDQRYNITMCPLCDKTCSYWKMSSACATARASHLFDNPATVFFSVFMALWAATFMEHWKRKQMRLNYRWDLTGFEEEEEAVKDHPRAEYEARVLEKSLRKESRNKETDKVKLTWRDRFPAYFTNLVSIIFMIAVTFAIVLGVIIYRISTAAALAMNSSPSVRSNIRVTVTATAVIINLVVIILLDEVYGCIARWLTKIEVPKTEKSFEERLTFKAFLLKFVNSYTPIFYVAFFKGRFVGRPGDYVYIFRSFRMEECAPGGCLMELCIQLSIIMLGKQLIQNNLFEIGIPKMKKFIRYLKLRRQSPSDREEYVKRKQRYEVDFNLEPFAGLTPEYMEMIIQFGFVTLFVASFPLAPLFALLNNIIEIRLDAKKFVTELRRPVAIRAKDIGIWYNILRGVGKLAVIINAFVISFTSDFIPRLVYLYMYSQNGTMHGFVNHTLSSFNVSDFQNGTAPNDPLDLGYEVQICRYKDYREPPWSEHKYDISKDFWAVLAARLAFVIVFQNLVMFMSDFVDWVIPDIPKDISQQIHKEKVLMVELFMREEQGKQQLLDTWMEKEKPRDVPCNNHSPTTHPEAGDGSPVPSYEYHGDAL
NOD2 RIPK2 PPI: NOD2-RIPK2 protein interaction inhibition; CHO BLA complementation NOD2-RIPK2, CCF4 ratio; hit rate 0.38% among 360,000; AID 624267; inhibition, % at 4.98 µM; O43353; in the data active = inhibition above about 21%;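 note: 0% = vehicle only and 100% = reference blocker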
ANO1 block: blocks the mouse calcium-activated chloride channel TMEM16A. hit rate 1.2% among 310,000. HEK293 TMEM16A/YFP iodide influx fluorescence, ionomycin. AID 588511. Q8BHY3. normalized B-score (activity score, 25-100; higher = stronger inhibition) at 10 µM;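 active = ratio plate-corrected score three or more library SD toward inhibition, starting fluorescence score within five deviations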;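 note: score derived from kinetic fluorescence span divided by baseline fluorescence per well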
TLR4-MyD88 BLA: blocks binding of human TLR4 to MyD88; O00206+Q99836; HeLa CL3-4 TLR4/MyD88 BLA complementation, FRET ratio; inhibition, % at 8.4 µM; hit rate 0.18% among 200,000; in the data active = inhibition above about 25%;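 note: 0% = vehicle and 100% = reference inhibitor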
HTR2A ag: mouse HTR2A agonism via beta-arrestin recruitment | P35363 | CHO-K1 mHTR2A beta-arrestin complementation, luminescence; percent of 30 µM serotonin response | activation, % at 7.6 µM | hit rate 0.66% among 360,000;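 active = activation above a run cutoff, the mean activation of all tested compounds plus 3 SD, cut at about 14% in these data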;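 note: 0% = plate median of compound wells and 100% = 30 µM serotonin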
OPRM1 ag: counter-screen for mouse HTR2A agonists: human mu opioid receptor agonists. U2OS OPRM1 beta-arrestin PathHunter, luminescence; DMSO 0%, DAMGO 9.3 µM 100%. shares compounds with HTR2A ag. hit rate 5.3% among 2,300. activation, % at 9.3 µM;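 active = mean activation above the mean of DMSO-only wells plus 3 SD, cut at about 0.5% in these data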
m5-HT2A ag conf: confirmation of mouse HTR2A serotonin receptor agonists | shares compounds with HTR2A ag | CHO-K1 PathHunter beta-arrestin recruitment, luminescence; DMSO 0%, 30 µM serotonin 100% | activation, % at 7.6 µM | hit rate 19% among 2,300;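 active = mean activation across triplicates above the hit threshold derived in the original primary screen, cut at about 15% in these data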
Numbers without * were called inactive; i = inactive; . = not tested or not shown; ! = not active in a repeat.

SMILES	TLR9-MyD88 block	ANO1 activ	NOD2 RIPK2 PPI	ANO1 block	TLR4-MyD88 BLA	HTR2A ag	OPRM1 ag	m5-HT2A ag conf
CC(CCc1ccccc1)NC(=O)c1ccccc1F (configuration not stated)	-6	i	8	i	.	-3	.	.
CCOc1ccc(NC2c3ccccc3C(=O)N2Cc2ccco2)cc1 (configuration not stated)	-4	i	-13	i	-18	38*	0	-4
O=C(CSc1n[nH]c(-c2ccco2)n1)Nc1sc2c(c1C(=O)Nc1ccccc1)CCCC2	6	i	-1	i	-5	16*	0	18*
CCCCNC(=O)C(=O)Nc1cc2c3c(c1)CCC(=O)N3CCC2	-4	i	-10	i	.	15*	-1	-4
Cc1ccsc1C(=O)OCC(=O)NCC1CCCO1 (configuration not stated)	2	i	7	i	-10	18*	-1	-2
CC(=O)c1cccc(NC(=O)c2cc(-n3cnnc3)ccc2Cl)c1	-6	i	6	i	2	0	.	.
C(#Cc1ccccc1)CN1CCN(c2ccccn2)CC1	-2	i	-10	i	3	2	.	.
Cc1c(C(=O)N2CCN(Cc3ccc4c(c3)OCO4)CC2)sc2ncnc(N3CCN(c4ccccc4F)CC3)c12	-4	i	9	i	.	25*	0	36*
COc1ccc(C(=O)Nc2ccc(Cl)c(S(=O)(=O)Nc3ccccc3OC)c2)cc1	3	i	8	i	4	0	.	.
NC(=O)c1nc(C(=O)N2CCN(c3ccccc3)CC2)c2ccccc2n1	7	i	6	.	.	18*	-1	-6
CN(Cc1ccccc1)C(=O)NC1CCCCC1	6	i	-3	i	-9	7	.	.
CCCc1c(-c2ccc(F)cc2)ncn1CCc1ccccc1OC	.	.	5	.	.	17*	0.8*	-9
O=C(O)CCCCCNS(=O)(=O)c1ccc2c3c(cccc13)C(=O)N2	-2	i	9	i	.	16*	-1	-3
CCOC(=O)CSc1nc2sc3c(c2c(=O)n1CC)CC(C)(C)OC3	-7	i	-15	i	-8	23*	0	-1
Cc1cccc2nc(-c3cccc(NC(=O)c4ccc(Cl)cc4)c3)cn12	-2	i	-12	i	-3	22*	-1	-4
CC1CCCN(C2(O)C(=O)Nc3ccc([N+](=O)[O-])cc32)C1 (configuration not stated)	0	i	-7	i	.	17*	-1	-2
Cc1ccc(C(=O)OCC(=O)Nc2cc(S(=O)(=O)N3CCOCC3)ccc2C)cc1	2	i	2	i	-16	-2	.	.
Cc1ccc(CSCCNS(=O)(=O)c2ccccc2)cc1	-7	i	-7	i	-8	-4	.	.
Cc1ccc(C(=O)N=c2sccn2C)cc1S(=O)(=O)N1CCOCC1	2	i	-1	i	.	-7	.	.
O=C(Nc1ccc2[nH]ccc2c1)c1cccs1	6	i	-11	i	.	15*	0.9*	2
OCC1(Cc2ccc(Cl)cc2)CCN(CCCc2ccccc2)CC1	.	i	-9	i	4	18*	0	44*
CC(=O)c1cccc(OCC(O)CNCC2COc3ccccc3O2)c1 (configuration not stated)	-14	i	-4	i	.	26*	0	59*
O=C(COC(=O)CCC(=O)c1ccc(Cl)cc1)NCCc1ccccc1	3	i	1	i	5	18*	-1	-4
Cc1cc(=O)c(C(=O)Nc2cccc(N3CCCC3=O)c2)nn1-c1ccccc1Cl	-9	i	-6	.	.	-3	.	.
Cc1c(O)nc(SC2CC(=O)N(c3ccccc3)C2=O)[nH]c1=O (configuration not stated)	2	i	6	i	2	4	.	.
SMILES	TLR9-MyD88 block	ANO1 activ	NOD2 RIPK2 PPI	ANO1 block	TLR4-MyD88 BLA	HTR2A ag	OPRM1 ag	m5-HT2A ag conf
CCOc1ccc(OCc2ccc(C(=O)N3CCCCC3)o2)cc1	5	i	-1	i	.	-3	.	.
CCOc1ccc(N2CC(C(=O)NCCc3c[nH]c4ccc(OC)cc34)CC2=O)cc1 (configuration not stated)	-9	i	9	i	.	18*	0	3
COc1ccccc1CN1CC(C(=O)NCc2cc(C)on2)CCC1=O (configuration not stated)	-5	i	-6	i	.	16*	0	2
CC1(C)O[C@@H]2C[C@H]3[C@@H]4CCC5=CC(=O)C=C[C@]5(C)[C@@]4(F)[C@@H](O)C[C@]3(C)[C@]2(C(=O)CO)O1	8	i	-10	i	24	7	.	.
Cc1cc(C)cc(NC(=O)C2CCN(S(C)(=O)=O)CC2)c1	1	i	-1	i	.	-3	.	.
N#Cc1ccc(C2=CC(=O)C[C@H](c3ccc(F)cc3)C2)cc1	-4	i	6	.	.	-4	.	.
COc1ccccc1-n1c(=O)c2c3c(sc2n2c(SC(C)C)nnc12)CCC3	1	i	-11	i	4	16*	-1	4
CN1CCC[C@H]1c1cccnc1	17	i	1	i	.	38*!	0	-4
Cc1ccc(CCNC(=O)C(C)n2nc(C)c3c(C)n(-c4ccccc4)nc3c2=O)cc1 (configuration not stated)	-4	i	-8	i	.	-5	.	.
CCCc1nc2nc(C)c(NS(=O)(=O)c3ccc(CC(C)C)cc3)c(=O)n2[nH]1	6	i	-8	i	.	16*	-1	-3
COc1ccc(OC)c2c1C(=O)c1ccccc1C2=O	.	.	.	i	16	.	.	.
O=C(Nc1ccccc1O)c1c(O)c2c([nH]c1=O)CCCC2	14	i	-1	i	0	15*	0.8*	5
CN(Cc1ccccc1F)c1ncnc2sccc12	-2	i	8	i	.	3	.	.
COC(=O)C1=C(NC(=O)c2cccc(OC)c2)CCS1	1	i	-6	i	9	0	.	.
